Data on 18 molecules can be found in PubChem BioAssay (EPA / NIEHS).

The AC50 is the midpoint of the concentration-response curve, whichever way the signal moves.

Read-out in test [1]: Interferon-gamma inducible Protein 10 (IP10), CXCL10 (gene 3627)
The test is described as follows: BSK_BE3C_IP10: BioMAP Diversity Plus: BE3C Assay for Interferon-gamma inducible Protein 10 (IP10) Biomarker Activity (AID 2283034). The note with it: primary human bronchial epithelial cells; actives raise or lower the signal. In a few lines: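 BE3C cells (human bronchial epithelial, primary); 24 h exposure; ELISA for IP-10; DMSO-referenced bidirectional fit.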

Read-out in test [2]: Monokine induced gamma interferon (MIG), CXCL9 (gene 4283)
The test is described as follows: BSK_BE3C_MIG: BioMAP Diversity Plus: BE3C Assay for Monokine induced gamma interferon (MIG) Biomarker Activity (AID 2283035). The following applies: primary human bronchial epithelial cells; actives raise or lower the signal. A digest of the protocol: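 hu bronchial epithelial 1° cells, 24 h cpd; MIG by ELISA; bidirectional fit, DMSO = baseline.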

Read-out in test [3]: Transforming growth factor beta 1 (TGFb1), TGFB1 (gene 7040)
The test is described as follows: BSK_BE3C_TGFb1: BioMAP Diversity Plus: BE3C Assay for Transforming growth factor beta 1 (TGFb1) Biomarker Activity (AID 2283036;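 for outcome: TGF-b1 protein level measured by ELISA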). The following applies: primary human bronchial epithelial cells; actives raise or lower the signal. In a few lines:
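TGF-b1 measured via ELISA, 24 h after chemical dosing of human bronchial epithelial cells (BE3C). Overt cytotoxicity assessed in parallel by SRB (0.1%, TCA-fixed, 560 nm); analysis bidirectional relative to DMSO.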

Read-out in test [4]: Plasminogen activator inhibitor-1 (PAI1), SERPINE1 (gene 5054)
The test can be described thus: BSK_BE3C_PAI1: BioMAP Diversity Plus: BE3C Assay for Plasminogen activator inhibitor-1 (PAI1) Biomarker Activity (AID 2283037). The note with it: primary human bronchial epithelial cells; actives raise or lower the signal. A digest of the protocol: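 In this multiplexed primary-cell system, bronchial epithelial cells receive test chemical and are sampled at 24 h. PAI-1 is read by ELISA, with DMSO serving as negative control for bidirectional fitting.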

Read-out in test [5]: urokinase plasminogen activator (uPA), PLAU (gene 5328)
The test is described as follows: BSK_BE3C_uPA: BioMAP Diversity Plus: BE3C Assay for urokinase plasminogen activator (uPA) Biomarker Activity (AID 2283038).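 For outcome: uPA protein level quantified by ELISA in cell cultures; uPA read one day after compound addition.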 The following applies: primary human bronchial epithelial cells; actives raise or lower the signal. A digest of the protocol: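 Primary human bronchial epithelial cells, uPA measured by ELISA 24 h after dosing. Bidirectional change relative to DMSO; cytotoxicity checked in parallel cultures by sulforhodamine B total-protein staining.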

Read-out in test [6]: Urokinase-type plasminogen activator receptor (uPAR), PLAUR (gene 5329)
The test can be described thus: BSK_BE3C_uPAR: BioMAP Diversity Plus: BE3C Assay for Urokinase-type plasminogen activator receptor (uPAR) Biomarker Activity (AID 2283039).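 For outcome: uPAR protein level measured by ELISA on the cells; cells exposed to compound for one day before measurement.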 The following applies: primary human bronchial epithelial cells; actives raise or lower the signal. A digest of the protocol: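 Chemically treated human bronchial epithelial cells (lung primary) are assayed for uPAR by ELISA after 24 h, with data fitted in both directions using DMSO as negative control.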

Read-out in test [7]: Interleukin-6 (IL6), IL6 (gene 3569)
The test can be described thus: BSK_CASM3C_IL6: BioMAP Diversity Plus: CASM3C Assay for Interleukin-6 (IL6) Biomarker Activity for (AID 2283040). The note with it: primary human coronary artery smooth muscle cells; actives raise or lower the signal.

Read-out in test [8]: Tissue plasminogen activator (tPA), PLAT (gene 5327)
The test is described as follows: BSK_BE3C_tPA: BioMAP Diversity Plus: BE3C Assay for Tissue plasminogen activator (tPA) Biomarker Activity (AID 2283041).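 For outcome: tPA level quantified by ELISA one day after compound addition.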 The following applies: primary human bronchial epithelial cells; actives raise or lower the signal. A digest of the protocol:
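Using human lung primary bronchial epithelial cells, tPA was measured by ELISA 24 h after dosing; data fitted relative to DMSO.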

Read-out in test [9]: Interleukin-8 (IL8), CXCL8 (gene 3576)
The test is described as follows: BSK_CASM3C_IL8: BioMAP Diversity Plus: CASM3C Assay for Interleukin-8 (IL8) Biomarker Activity (AID 2283042).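 Note: IL-8 protein level quantified by ELISA.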 The note with it: primary human coronary artery smooth muscle cells; actives raise or lower the signal.

Active and inactive are the calls of the source. Rule for the calls: active = hit-call score of the fitted dose curve at least 0.9, where 1 is the maximum; inactive = score below 0.9.

Turning to `CCOC(=O)CCN(SN(C)C(=O)Oc1cccc2c1OC(C)(C)C2)C(C)C`, in test [1], the AC50 was 14.1 µM (active). Moreover, the result in test [2], in test [3], in test [4], in test [5], in [6] and in test [7] was inactive. Also, the result in [8] and in test [9] was inactive.

As to `CC(C)N(C(=O)CCl)c1ccccc1`, the AC50 is 33.5 µM (active) in [1], 32.9 µM (active) in test [7] and 27.1 µM (active) in test [9]. Further, the outcome in [2], in [3], in test [4], in [5], in [6] and in [8] was inactive.

Take `CCOC(=O)C(SP(=S)(OC)OC)c1ccccc1` (stereo not given): the AC50 in test [1] is 20 µM (active). For the same molecule, the result in test [2], in test [3], in [4], in [5], in test [6] and in [7] was inactive. Further, the result in [8] and in [9] was inactive.

With `O=C(Cc1ccccc1)OCCc1ccccc1`, the result in test [1], in [2], in test [4], in test [5], in [6] and in test [7] was inactive. The outcome in test [8] and in test [9] was inactive.

As to `Clc1cccc(Cl)c1`, the result in test [1], in test [2], in test [3], in test [4], in test [5] and in [6] was inactive. The result in test [7], in test [8] and in test [9] was inactive.

As to `CCOP(=S)(OCC)OP(=S)(OCC)OCC`, the result in test [1], in test [2], in test [3], in test [4], in [5] and in test [6] was inactive. Besides, the outcome in test [7], in test [8] and in test [9] was inactive.

As to `Oc1cccc(-c2ccccc2)c1`, the result in test [1], in [2], in test [3], in test [4], in [5] and in [6] was inactive. Besides, the result in [7], in [8] and in test [9] was inactive.

On to `CCOP(=O)(OCC)SCCSCC`, for which the outcome in [1], in [2], in test [3], in test [4], in [5] and in test [6] was inactive. Moreover, the outcome in [7], in [8] and in test [9] was inactive.

Turning to `Cc1c([N+](=O)[O-])c(C)c([N+](=O)[O-])c(C(C)(C)C)c1[N+](=O)[O-]`, the outcome in [1], in [2], in test [3], in test [4], in [5] and in test [6] was inactive. Moreover, the result in test [7], in test [8] and in test [9] was inactive.

For the molecule `Oc1cc(Cl)c(Cl)cc1Cl`, the values for the concentration at half-maximal activity (AC50) in [1], in test [5] and in test [8] were 32.2 µM (active), 26.2 µM (active) and 12.9 µM (active), respectively. The outcome in test [2], in test [3], in [6], in test [7] and in test [9] was inactive.

Regarding `O=C(N[C@H]1CN2CCC1CC2)c1ccc2c(c1)OCCO2`, the result in test [1], in [2], in test [3], in [4], in test [5] and in test [6] was inactive. Further, the outcome in test [7], in test [8] and in test [9] was inactive.

With `Cc1cc(C)cc(C)c1`, the result in test [1], in [2], in test [3], in test [4], in test [5] and in test [6] was inactive. In addition, the result in test [7], in [8] and in [9] was inactive.

On to `CCOP(=S)(OCC)SCS(=O)(=O)C(C)(C)C`, for which the outcome in test [1], in test [2], in test [3], in test [4], in test [5] and in test [6] was inactive. Also, the result in [7], in [8] and in test [9] was inactive.

On to `CC(C)O.CC(C)O.OCCN(CCO)CCO.OCCN(CCO)CCO.[Ti]`, for which the result in test [1], in test [2], in test [3], in test [4], in test [5] and in test [6] was inactive. Also, the outcome in test [7], in test [8] and in [9] was inactive.

As to `CCCCN(CCCC)C(=S)[S-].CCCCN(CCCC)C(=S)[S-].[Ni+2]`, the result in test [1], in test [2], in test [3], in test [4], in test [5] and in test [6] was inactive. Moreover, the outcome in test [7], in test [8] and in [9] was inactive.

As for `O=C(O)C1(c2ccc3c(c2)OC[C@H](Cc2ccc(-c4ccccc4)cc2)[C@H]3O)CCCC1`, the AC50 in test [1] was 5.91 µM (active); in test [2], 19.9 µM (active); in test [3], 13 µM (active); in test [4] it was 12.4 µM (active); in [5] it was 13.8 µM (active); in test [6], 14.1 µM (active). Also, the AC50 in [8] is 4.2 µM (active). Moreover, the outcome in test [7] and in test [9] was inactive.

In the case of `CCCCCCCCCCCCN(C)C`, the outcome in [1], in test [2], in test [3], in test [4], in [5] and in test [6] was inactive. For the same molecule, the result in [7], in test [8] and in test [9] was inactive.

In the case of `Cc1cc(C(C)(C)c2ccc(O)c(C)c2)ccc1O`, the AC50 in [1] was 10 µM (active); in test [3] it was 10 µM (active); in test [4], 10 µM (active); in test [6], 3.66 µM (active); in test [7] it was 10 µM (active); in test [8], 15.2 µM (active). Besides, the outcome in test [2], in test [5] and in [9] was inactive.
